Measured values from PubChem BioAssay AID1745853 (National Center for Advancing Translational Sciences (NCATS), 2022).
Several values for one entry are separate records, joined by “and”; a condition that tells them apart may be missing. Equal values may be shown once. Hit rate of the full screen: of about 25,000 compounds, about 970 (3.9%) were called active. About 8% were inconclusive and are not listed. The sample holds actives, similar compounds and a random draw of the others, so the mix is not that of the screen. No rule for the calls is given here.

Tests used:
Assay in all cases: Primary Screen for Target Class Profiling of Small Molecule Inhibitors of Methyltransferases
[1] = molecular target: Catechol O-methyltransferase (Homo sapiens) (UniProt P21964); settings: purified enzyme, MTase-Glo SAH luminescence; activity change, negative = inhibition: at 40 µM, stronger effect = lower value; outcome: 40 uM
Excerpt: (§1) PI: Matthew D. Hall Ph.D. and Quinlin M. Hanson Ph.D.
(§2) National Center for Advancing Translational Sciences (NCATS)
(§3) National Institute of Health (NIH), Rockville, MD
(§4) Target class profiling (TCP) is a chemical biology approach amenable to investigating understudied biological targets. TCP is achieved by developing a generalizable assay platform and applying it to screen a curated set of compound libraries against representative members of a target class. Small molecule methyltransferases (SMMTase) are a subclass of methyltransferase that act on metabolites to modulate signaling pathways, metabolize xenobiotics, or balance the available methyl pool. We screened four curated libraries totaling 27,574 unique compounds against the SMMTases nicotinamide N-methyltransferase (NNMT), phenylethanolamine N-methyltransferase (PNMT), histamine N-methyltransferase (HNMT), glycine N-methyltransferase (GNMT), catechol O-methyltransferase (COMT), and guanidinoacetate N-methyltransferase (GAMT). The data generated by this TCP can be leveraged for informed tool molecule development. For example, in the associated publication we identified a chemotype of HNMT-selective inhibitors. Additionally, we identified a putative SMMTase-selective inhibitor with potential as a tool molecule for studying broader methyltransferase biology.
(§5) High-through put screening assays were developed at the National Center for Advancing Translational Science (NCATS) for the enzymes NNMT, PNMT, HNMT, GNMT, COMT, and GAMT. Enzymatic activity was measured as a function of SAM cofactor conversion using the MTase Glo kit (Promega) for all enzymes. All assays were performed in 1536-well format with substrates and SAM concentrations at KM values. Enzyme concentration and assay timing were optimized for 10-20% SAM conversion. Initial screening of 27,574 compounds was done as single-point assays using the highest compound concentration (40 uM). […] These compounds were replated in 11-point dose response and assayed against NNMT, PNMT, HNMT, GNMT, COMT, GAMT, and a counter-assay. The IC50 and efficacy (maximal response) values were determined for each dose-response curve. These values are also accounted for in the area under the curve (AUC) values.
(§6) PROTOCOL TABLE (as described by Inglese J, Shamu CE and Guy RK. 2007)
(§7) SEQUENCE No. (e.g., 1, 2, 3, etc.); […] (e.g., Cells, Incubation, Reagent, etc.); VALUE; DESCRIPTION.
(§8) 1; Reagent; 2 uL; SMMTase Enzyme (2x) in reaction buffer, columns 1- 48.
(§9) 2; Reagent; 1 uL; SAM (4x) in reaction buffer, columns 1-48.
(§10) 3; Controls; 23 nL; DMSO in column 4; sinefungin in DMSO (0 uM - 40 uM) in 7-point 1:2 dilution series (n = 2) in column 2.
(§11) 4; Compounds; 23 nL; Columns 5-48.
(§12) 5; Reagent; 1 uL; Substrate (4x) in reaction buffer, columns 2-48.
(§13) 6; Time; 20-30 min; Incubation.
(§14) 7; Reagent; 1 uL; MTase-Glo reagent (5X), columns 1-48.
(§15) 8; Time; 30 min; Incubation.
(§16) 9; Reagent; 5 uL; MTase-Glo Detection reagent, columns 1-48.
(§17) 10; Time; 30 min; Incubation, luminescence evolution.
(§18) 11; Detection; Luminescence; ViewLux uHTS Microplate Imager (PerkinElmer).
(§19) NOTES (numbers refer to Sequence numbers above)
(§20) 1, 2, 5. White Medium Binding Greiner 1536-well plates (Cat #789175-F, Greiner Bio-One, Monroe, NC); Reaction buffer: 50 mM Tris, pH 8.0, 3 mM MgCl2, 1 mM EDTA, 50 mM NaCl, 1 mM DTT, and 0.1 mg/mL BSA. Evaporation was prevented by covering assay plates with metal lids containing holes to allow gas diffusion.
(§21) 1. Six SMMTase were profiled: HNMT, GNMT, PNMT, COMT, NNMT, GAMT
(§22) 5. The corresponding substrate was used for each enzyme: HNMT - 5.3 uM Histamine; GNMT - >500 uM Glycine; PNMT - 16.2 uM Norephinephrine; COMT - 13.7 uM Norephinephrine; NNMT - 3.8 uM Nicotinamide; GAMT - 2.5 uM Guanidinoacetate.6, 8, 10. Room temperature
(§23) 6. Final reaction conditions: 10 nM COMT, 5 uM SAM, 15 uM norepinephrine, 50 mM Tris, pH 8.0, 3 mM MgCl2, 1 mM EDTA, 50 mM NaCl, 1 mM DTT, and 0.1 mg/mL BSA; refer to tables 2 and S1 for specific timing.
8. […]

[2] = molecular target: Glycine N-methyltransferase (Homo sapiens) (UniProt Q14749); settings: purified enzyme, MTase-Glo SAH luminescence; measured here: GNMT inhibition; at 40 µM; stronger effect = lower value
Excerpt: as §1, §2, §3, §4, §5, §6, §7, §8, §9, §10, §11, §12, §13, §14, §15, §16, §17, §18, §19, §20, §21, §22, §23
8. […]

[3] = molecular target: Guanidinoacetate N-methyltransferase (Homo sapiens) (UniProt Q14353); settings: purified enzyme, MTase-Glo SAH luminescence; measured here: GAMT inhibition; at 40 µM; stronger effect = lower value
Excerpt: as §1, §2, §3, §4, §5, §6, §7, §8, §9, §10, §11, §12, §13, §14, §15, §16, §17, §18, §19, §20, §21, §22, §23
8. […]

[4] = molecular target: Histamine N-methyltransferase (Homo sapiens) (UniProt P50135); settings: purified enzyme, MTase-Glo SAH luminescence; measured here: HNMT inhibition; at 40 µM; stronger effect = lower value
Excerpt: as §1, §2, §3, §4, §5, §6, §7, §8, §9, §10, §11, §12, §13, §14, §15, §16, §17, §18, §19, §20, §21, §22, §23
8. […]

[5] = molecular target: Nicotinamide N-methyltransferase (Homo sapiens) (UniProt P40261); settings: purified enzyme, MTase-Glo SAH luminescence; measured here: NNMT inhibition; at 40 µM; stronger effect = lower value
Excerpt: as §1, §2, §3, §4, §5, §6, §7, §8, §9, §10, §11, §12, §13, §14, §15, §16, §17, §18, §19, §20, §21, §22, §23
8. […]

[6] = molecular target: Phenylethanolamine N-methyltransferase (Homo sapiens) (UniProt P11086); settings: purified enzyme, MTase-Glo SAH luminescence; measured here: PNMT inhibition; at 40 µM; stronger effect = lower value
Excerpt: as §1, §2, §3, §4, §5, §6, §7, §8, §9, §10, §11, §12, §13, §14, §15, §16, §17, §18, §19, §20, §21, §22, §23
8. […]
% is scaled to controls: 0 for no effect and ±100 for the full control effect.

Glycine N-methyltransferase (Homo sapiens), sequence (Q14749 whole entry, looked up): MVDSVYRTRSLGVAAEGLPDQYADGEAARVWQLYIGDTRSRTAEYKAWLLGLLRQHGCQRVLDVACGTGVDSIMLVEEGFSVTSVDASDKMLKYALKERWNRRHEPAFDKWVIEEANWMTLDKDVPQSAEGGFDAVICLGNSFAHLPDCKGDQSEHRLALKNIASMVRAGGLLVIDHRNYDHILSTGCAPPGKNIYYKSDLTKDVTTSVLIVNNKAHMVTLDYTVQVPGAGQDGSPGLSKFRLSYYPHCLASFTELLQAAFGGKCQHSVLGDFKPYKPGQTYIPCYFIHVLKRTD
Nicotinamide N-methyltransferase (Homo sapiens), sequence (P40261 whole entry, looked up): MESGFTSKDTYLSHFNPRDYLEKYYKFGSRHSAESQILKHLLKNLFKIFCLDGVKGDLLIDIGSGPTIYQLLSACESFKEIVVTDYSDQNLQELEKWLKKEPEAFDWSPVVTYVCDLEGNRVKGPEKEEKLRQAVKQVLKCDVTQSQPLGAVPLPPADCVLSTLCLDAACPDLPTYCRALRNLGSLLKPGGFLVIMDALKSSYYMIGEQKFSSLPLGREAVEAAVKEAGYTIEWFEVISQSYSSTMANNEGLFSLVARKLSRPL
Phenylethanolamine N-methyltransferase (Homo sapiens), sequence (P11086 whole entry, looked up): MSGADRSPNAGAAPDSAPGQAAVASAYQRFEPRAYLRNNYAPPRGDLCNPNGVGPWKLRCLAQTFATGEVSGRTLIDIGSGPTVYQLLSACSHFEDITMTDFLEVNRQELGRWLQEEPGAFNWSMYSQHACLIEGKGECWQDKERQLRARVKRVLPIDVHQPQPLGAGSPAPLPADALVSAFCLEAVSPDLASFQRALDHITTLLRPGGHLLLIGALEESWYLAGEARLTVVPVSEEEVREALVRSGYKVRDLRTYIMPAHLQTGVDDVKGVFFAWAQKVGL
Catechol O-methyltransferase (Homo sapiens), sequence (P21964 whole entry, looked up): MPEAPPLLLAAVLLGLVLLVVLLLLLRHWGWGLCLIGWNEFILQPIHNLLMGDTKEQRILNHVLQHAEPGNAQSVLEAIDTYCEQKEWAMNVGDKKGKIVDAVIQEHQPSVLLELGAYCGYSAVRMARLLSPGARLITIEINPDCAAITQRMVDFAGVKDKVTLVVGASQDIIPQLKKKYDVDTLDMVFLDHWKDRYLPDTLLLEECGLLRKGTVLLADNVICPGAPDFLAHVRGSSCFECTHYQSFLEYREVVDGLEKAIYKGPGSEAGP
Histamine N-methyltransferase (Homo sapiens), sequence (P50135 whole entry, looked up): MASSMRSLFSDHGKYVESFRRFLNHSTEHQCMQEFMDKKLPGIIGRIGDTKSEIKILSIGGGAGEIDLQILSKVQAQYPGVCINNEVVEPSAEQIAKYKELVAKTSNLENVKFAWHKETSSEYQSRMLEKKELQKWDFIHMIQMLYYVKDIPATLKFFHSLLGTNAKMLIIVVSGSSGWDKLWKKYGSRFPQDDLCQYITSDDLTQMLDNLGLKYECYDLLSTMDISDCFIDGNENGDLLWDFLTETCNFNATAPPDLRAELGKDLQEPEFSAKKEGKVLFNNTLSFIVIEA

SMILES	activity change, negative = inhibition [1]	activity change, negative = inhibition [2]	activity change, negative = inhibition [3]	activity change, negative = inhibition [4]	activity change, negative = inhibition [5]	activity change, negative = inhibition [6]
CCOC(=O)c1cc2n(n1)CC(C)(C(=O)NC1CCCC1)N(c1ccc(C)c(C)c1)C2=O (stereo unspecified)	1.75% (inactive)	4.07%	4.83%	3.71%	1.82%	2.03%
CC1(C)CC[C@]2(C(=O)O[C@@H]3O[C@H](CO)[C@@H](O)[C@H](O)[C@H]3O)CC[C@]3(C)C(=CCC4[C@@]5(C)CC[C@H](O[C@@H]6O[C@H](C(=O)O)[C@@H](O)[C@H](O)[C@H]6OC6OC(CO)C(O)C(O)C6O)C(C)(C)C5CC[C@]43C)[C@@H]2C1 (stereo partly specified)	-21.1% (inactive)	2.46%	8.94%	8.45%	-9.17%	7.25%
Cc1cc(Nc2cc(CN3CCOCC3)c3nc(C)c(Cc4ccc(Cl)cc4F)n3n2)n[nH]1	-59.4% (active) and -59.9% (active)	-74.4% and -69.1%	-49%	-62.1% and -80.8%	-98.7% and -69.4%	-114% and -64.4%
O=C(C1CCCC1)N1CCCC(c2noc(COc3ccccc3)n2)C1 (stereo unspecified)	-7.8% (inactive)	-8.83%	-9.57%	-5.83%	-18.3%	-10.2%
CCn1ccnc1CN(C)C(=O)c1cc(COc2ccccc2F)[nH]n1	4.03% (inactive)	-2.18%	-0.135%	-1.52%	-4%	-1.63%
COc1cc(O)c(C(=O)CCc2ccc(O)cc2)c(O[C@@H]2O[C@H](CO)[C@@H](O)[C@H](O)[C@H]2O)c1	-58.4% (active)	-3.53%	-12.8%	2.69%	-20.7%	-1.39%
CCN(CC)CCCC(C)Nc1ccnc2cc(Cl)ccc12 (stereo unspecified)	5.5% (active) and -5.08% (active)	-0.101% and -1.02%	6.48% and -3.06%	-64.7% and -54.2%	-4.26% and -11.8%	6.95% and -8.55%
CC(C)CCNC(=O)c1ccc2c(=O)nc3c(-c4ccc(Cl)cc4)n[nH]n3c2c1	-1.51% (inactive)	-1.88%	4.17%	-4.65%	0.687%	-0.404%
CCNC(=O)N1CC[C@H]2CC(=O)N(Cc3cccnc3)CC[C@H]2C1	-8.99% (inactive)	-6.64%	-7.68%	-5.27%	-14.8%	-11.5%
CCOCCCN1C(=O)c2cc3ccccc3n2CC1(C)C(=O)NCCC(C)C (stereo unspecified)	4% (inactive)	6.59%	4.89%	8.93%	10.6%	0.52%
COc1ccc(C2Cn3nnc(-c4noc(C5CCC5)n4)c3CO2)cc1 (stereo unspecified)	-14.4% (inactive)	-9.87%	-9.12%	-7.42%	-17.1%	-12.5%
